Screening data (PubChem BioAssay)
This is one part of a sample in which hits are shown more often than they occur.
HIV RNase H inh: blocks HIV-1 RNase H cleavage of RNA/DNA duplex | P04585 | RT-RNase H RNA/DNA duplex cleavage, fluorescence | inhibition, % at 10 µM | 65,000 tested, 1.9% active | AID 565; in the data active = inhibition above about 50%
RmlCD inh mix: mixture blocks RmlC and RmlD coupled enzyme activity. RmlC/RmlD coupled enzyme inhibition, 384-well mixture HTS. inhibition, % at 5.5 µM. AID 1532. 110,000 tested, 0.39% active; in the data active = inhibition above about 30%, passing the limit was not always enough; inconclusive = no clear call, values can overlap the other calls
An asterisk follows results filed as active; ? = inconclusive; · = no result shown.

SMILES | HIV RNase H inh | RmlCD inh mix
CCOC(=O)CSc1nc2cc(OCC)ccc2cc1C#N | -6.7 | -4.6
COC(=O)[C@@H]1C[C@@]2(O)[C@@H](O)[C@@H](O)[C@@H](O)C[C@H]2N1C/C=C/c1ccccc1 | · | -10.7
COc1ccccc1NC(=O)c1sc2ncn(Cc3cccc(C)c3)c(=O)c2c1C | · | 65.6*
O=S(=O)(Nc1cccc2ccccc12)N1CCCC1 | -33.1 | -12.7
Cc1c(C)c2cc(Cl)c(O)c(CN3CCCC(C)C3)c2oc1=O (centres undefined) | -0.5 | 112.5*
Cc1c(C)c2cc(Cl)c(O)c(CN3CCN(C)CC3)c2oc1=O | 3.3 | 97.3*
O=C(NCN1C(=O)C2C3C=CC(C3)C2C1=O)Nc1nccs1 (centres undefined) | 54.6* | -6.4
O=c1nc2s/c(=C\c3ccco3)c(=O)n2nc1Cc1ccc(F)cc1 | 53.1* | -11.2
CCOc1ccc2cc(C#N)c(SCC(=O)NC(C)CC)nc2c1 (centres undefined) | 57.8* | -1.1
CC(C)n1c(C(=O)OCC(=O)NCc2ccc3c(c2)OCO3)cc2sccc21 | -38.5 | -16.4
C[N+](C)(C)C/C=C1/COCO1 | -12.7 | 5.1
C=CCON1C(=O)c2ccccc2C1=O | · | -9.8
COc1ccc(S(=O)(=O)N2CCCN(S(=O)(=O)c3ccc(OC)cc3C)CC2)c(C)c1 | -4.0 | -6.7
COC(=O)c1cc(OC)c(OC)cc1NC(=O)CSc1ccccc1 | · | -12.0
O=c1c2ccccc2sn1-c1ccc(S(=O)(=O)N2CCCCC2)cc1 | 95.1* | 12.3
Cc1[nH]c2ccc3c(ncn3CCC#N)c2c1C | -3.1 | 8.5
CCCn1c(=O)c(C(=O)NCc2ccncc2)c(O)c2ccccc21 | -29.5 | 3.5
C=Cc1c(C)c2cc3[nH]c(cc4nc(cc5nc(cc1[nH]2)C(C)=C5CCC(=O)O)C(CCC(=O)O)=C4C)c(C)c3C=C | · | 42.9*
CN(CC(=O)NCc1ccccc1)S(=O)(=O)c1cnc[nH]1 | · | 89.3
CC(=O)Nc1sc2c(c1C#N)CCCC2 | · | -32.5
Cn1c(SCC(=O)Nc2ccc3c(c2)OCCO3)nnc1-c1ccccn1 | -3.1 | 11.3
Cc1cccc(NC(=S)NNC(=O)CC(C)O)c1C (centres undefined) | · | -0.6
Cc1cc(=O)[nH]c2c(C)c(N)ccc12 | -2.2 | 58.7*
O=C(CC1CC2CCC1C2)OCC(=O)c1c[nH]c2ccccc12 (centres undefined) | · | -6.8
Cc1ccc2nc3c(cc(C(=O)NCCCn4ccnc4)n3C)c(=O)n2c1 | -3.4 | 61.6*
SMILES | HIV RNase H inh | RmlCD inh mix
Cc1cccc(C)c1NC(=O)CSCC(=O)O | -3.7 | ·
COc1cccc(-c2nc(SC)nc3sc(C(=O)NC(C)(C)C)c(N)c23)c1 | · | -16.2
COc1ccc(Cc2nn3c(-c4cc(OC)c(OC)c(OC)c4)nnc3s2)cc1 | 54.4* | -49.0
CCOC(=O)C1C(=O)C(C(C)=O)C(=O)CC1CC(C)SCC (centres undefined) | · | -7.0
Nc1c(S(=O)(=O)c2cccs2)c2nc3ccccc3nc2n1Cc1cccs1 | 4.4 | 12.8
CCCCCn1c(=O)c(C(=O)Nc2ccncc2)c(O)c2ccccc21 | 82.5* | ·
CCOC(=O)CC(=O)CSc1nc2c(cc1C#N)CCCCC2 | 7.1 | 76.4
Cc1cnc(-c2nnc(N(C)C(=O)C3CCOC3)s2)cn1 (centres undefined) | -2.4 | ·
CCn1ncc(C2=NOC(C(=O)NCc3ccc(OC)cc3)C2)c1C (centres undefined) | -10.8 | 9.7
CN(C)S(=O)(=O)c1ccc(S(=O)(=O)Nc2ccc3c(c2)oc2ccccc23)cc1 | -3.5 | 6.3
O=C(CCn1nnc(-c2cccs2)n1)NC1CCCCC1 | 33.7 | -0.7
Cc1cccc(NC(=O)C2c3ccccc3C(=O)N3CCc4ccccc4C23)n1 (centres undefined) | -6.3 | -7.3
COc1ccc(-c2noc3c2-c2nc(-c4ccc(C)cc4)sc2CC3)cc1 | · | -11.0
CN(C(=S)Nc1ccccc1F)C1(c2ccccc2Cl)CCCCC1=O (centres undefined) | · | 13.4
CCCc1cc(=O)oc2c(CN3CCCC3)c(O)c(Cl)cc12 | 2.0 | 59.0*
CCOC(=O)c1cc(-c2ccccc2)sc1N | 64.7* | ·
COc1ccc(NC(=O)CCn2cccc2)cc1 | -3.3 | -9.4
CCOc1ccccc1NC(=O)N1CCC(NC(=O)c2ccccc2C)CC1 | 1.0 | -15.5
CCOC(=O)C(=O)/C(=C\N(C)C)c1onc(-c2c(Cl)cccc2Cl)c1C(=O)OC | · | -234.3
Cc1cc(=O)[nH]c2c(C)c(Cl)ccc12 | -96.3 | -9.5
CCN1CCN(c2nc3ccccc3s2)CC1 | · | 67.0
CCN(CC)S(=O)(=O)c1ccc(OC)c(NC(=O)CSc2ccccc2)c1 | · | -14.8
CCOC(=O)c1ccc2c(c1)C1C=CCC1C(C(=O)O)N2 (centres undefined) | 52.4* | 1.1
Cn1nc(-c2ccc(Cl)cc2)c2cc(C(=O)N3CCC(N4CCCCC4)CC3)sc21 | -12.0 | ·
CC1CN(S(=O)(=O)c2cccc(-c3cn4cccnc4n3)c2)CC(C)O1 (centres undefined) | -0.3 | ·
SMILES | HIV RNase H inh | RmlCD inh mix
O=C(C1CCN(S(=O)(=O)c2ccccc2)CC1)N1CCOCC1 | · | 5.7
CN1CCCC1CCNc1ccc2sc3ccccc3c(=O)c2c1 (centres undefined) | · | -10.9
CCCCn1c(SCC(=O)Nc2cccc(OC)c2)nc2ccc(N3CCOCC3)cc2c1=O | 50.6* | -0.4
CC(=O)Oc1ccc(N2C(=O)C3C4C=CC(CO)(O4)C3C2=O)cc1 (centres undefined) | · | 22.8
CC1(C)CC(=O)C2=C(C1)Nc1ccccc1NC2c1cccnc1 (centres undefined) | 4.3 | -15.7
COc1ccc(OC)c(C(=O)CSc2nccc(-c3ccc(Br)cc3)n2)c1 | · | -14.3
Cc1cccc(-n2c(CCCN3C(=O)c4ccccc4C3=O)nc3ccccc3c2=O)n1 | 2.1 | ·
CCOC(=O)c1sc(=S)n(-c2ccccc2Cl)c1SC | · | 23.1
c1csc(-c2nc3nc4ccccc4nc3n2Cc2ccc3c(c2)OCO3)c1 | -23.8 | -20.2
COc1ccc(Nc2nc(Nc3ccc(OC)cc3)nc(SC3=NCCS3)n2)cc1 | · | 0.5
COc1cccc(C(CC(=O)Nc2cccc3ccccc23)NC(=O)c2ccccc2)c1 (centres undefined) | · | -8.9
Cc1ccc(/C=c2\sc3nc(-c4ccccc4Br)nn3c2=O)o1 | 50.7* | ·
Clc1ccc(Cn2ncc3c(N4CCOCC4)ncnc32)cc1 | -26.1 | -12.0
COc1ccc(CNC(=O)c2ccc(Br)o2)cc1 | · | -19.4
COCCOC(=O)C1=C(C)NC(SCC(=O)NC(C)(C)C)=C(C#N)C1c1ccco1 (centres undefined) | 3.4 | -7.5
Cc1nn(CCC(=O)NNC(=S)NCC(C)C)c(C)c1Br | · | 15.9
Cc1cc(NC(=O)CSc2ncnc3sc4c(c23)CCC(C)C4)no1 (centres undefined) | 84.1* | ·
Cn1c(N)c(C(=O)COC(=O)C2(c3cccc(F)c3)CCCC2)c(=O)n(C)c1=O | -6.5 | -58.5
Cc1ccc2nc3c(cc(C(=O)NCC4CCCO4)n3C)c(=O)n2c1 (centres undefined) | 1.8 | 102.9*
c1coc(-c2nnc3sc(Cc4cccs4)nn23)c1 | 50.1* | 24.6
Clc1cccc(-c2nnc3sc(-c4ccc5c(c4)OCO5)nn23)c1 | 75.0* | ·
Cc1cc(C)n2nc(C(=O)NCc3ccccc3)cc2n1 | 87.8* | -8.6
CCc1cc2c(CN3CCN(C)CC3)cc(=O)oc2cc1O | 0.0 | -1.9
COc1ccc(-c2nnc(N(C)C(=O)c3ccno3)s2)cc1 | · | 22.4
CC(=O)N(Cc1cc(=O)[nH]c2ccccc12)c1ccccc1 | -3.9 | -8.2
